# Six1-Eya2 blk – inhibitors of human Six1/Eya2 interaction | Q15475+O00167 | AlphaScreen GST-Six1/His-Eya2 binding, biochemical; hits give low values | activity change, % (no concentration beside the values) | actives 0.56% (n = 360,000); in the data active = activity change below about -65%; inconclusive = mostly about -30% to -63%; note: % is set by controls: 0 for no effect and ±100 for the full control effect
#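 AlphaScreen with GST-Six1 and His-Eya2 (5X mix: 250 nM and 500 nM), glutathione donor and nickel acceptor beads; buffer 50 mM Tris pH 8.0, 300 mM NaCl, 1 mM TCEP; 1 h at 37 C in the dark.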
# JMJD2A Tudor – blocks the human JMJD2A Tudor domain; O75164; AlphaScreen JMJD2A-Tudor / H3K4me3 peptide binding; Potency, µM (titrated, usually from 114 µM), for inactives: at the highest dose activity change, negative = inhibition, most hits filed as inhibitors; actives 4.4% (n = 390,000); AID 504339; note: potency is the fitted concentration of half-maximal effect; % is set by controls: 0 for no effect and ±100 for the full control effect; nearly all actives have a fitted effect of over 50% in size
# HP1b chromo inh – inhibitors of HP1-beta chromodomain binding to methylated histone tails; AlphaScreen HP1-beta / biotin-H3K9me3 peptide binding; Potency, µM (highest dose often 114 µM), without a hit: top-dose activity change, negative = inhibition, actives largely listed as inhibitors; actives 0.56% (n = 390,000); AID 540317; note: potency is the fitted concentration of half-maximal effect; nearly all actives have a fitted effect of over 70% in size
#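 HP1-beta protein (50 nM final) preincubated 30 min at room temperature with biotinylated H3(1-18)K9me3 peptide (50 nM) in PBS pH 7.4, 0.01% Tween-20, then compound added for 30 min. AlphaScreen streptavidin donor/nickel chelate acceptor beads (10 ug/mL final), 30 min dark, luminescence read.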
# CtBP-E1A inh – inhibitors of CtBP/E1A interaction. AlphaScreen GST-E1A/His-CtBP binding, 1536-well; hits give low values. actives 0.49% (n = 340,000). activity change, % (no concentration beside the values); in the data active = activity change below about -65%; inconclusive = mostly about -30% to -63%; note: % is set by controls: 0 for no effect and ±100 for the full control effect
#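 Protein mix (5X: 125 nM each GST-E1A, His-CtBP) was incubated with pinned compound 2 h at 37 deg C in dark, in 50 mM Tris pH 8.0 buffer with 300 mM NaCl. Glutathione donor and nickel acceptor beads followed; AlphaScreen signal read after 1 h.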
# TDP1 inh – inhibitors of human tyrosyl-DNA phosphodiesterase TDP1. Q9NUW8. recombinant TDP1, AlphaScreen DNA substrate cleavage. Potency, µM (top dose mostly 130 µM), for inactives: at the highest dose activity change, negative = inhibition, most hits filed as inhibitors. actives 0.28% (n = 350,000); note: potency is the fitted concentration of half-maximal effect; % is set by controls: 0 for no effect and ±100 for the full control effect; nearly all actives have a fitted effect of over 40% in size
# Target sequence (Q9NUW8 whole entry, looked up): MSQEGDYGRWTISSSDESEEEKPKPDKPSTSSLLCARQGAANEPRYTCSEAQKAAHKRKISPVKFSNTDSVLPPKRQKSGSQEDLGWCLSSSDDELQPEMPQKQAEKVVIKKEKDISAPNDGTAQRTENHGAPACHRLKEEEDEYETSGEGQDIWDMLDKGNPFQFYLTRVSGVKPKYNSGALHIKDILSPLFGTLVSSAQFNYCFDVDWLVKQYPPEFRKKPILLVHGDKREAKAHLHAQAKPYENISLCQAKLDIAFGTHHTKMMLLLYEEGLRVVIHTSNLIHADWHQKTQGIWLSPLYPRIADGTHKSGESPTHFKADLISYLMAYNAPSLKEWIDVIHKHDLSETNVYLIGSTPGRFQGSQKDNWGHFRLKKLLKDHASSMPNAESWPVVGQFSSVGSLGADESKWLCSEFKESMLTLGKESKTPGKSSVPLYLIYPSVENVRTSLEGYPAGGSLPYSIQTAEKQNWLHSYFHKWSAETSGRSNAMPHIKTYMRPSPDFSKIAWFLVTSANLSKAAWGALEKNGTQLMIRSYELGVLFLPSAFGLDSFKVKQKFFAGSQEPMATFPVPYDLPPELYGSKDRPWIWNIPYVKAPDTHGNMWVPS
#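 Enzyme-compound mixtures sat 15 min at room temperature, followed by a 5 min reaction with 15 nM final substrate and 10 min with AlphaScreen beads. Recombinant human Tdp1 was used at 1 nM final.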
# BAZ2B block – blocks human BAZ2B; actives 4.4% (n = 360,000); Potency, µM (doses to about 114 µM), without a hit: at the highest dose activity change, negative = inhibition, usual class: inhibitors; Q9UIF8; AlphaScreen BAZ2B-H3K14Ac peptide displacement; note: potency is the fitted concentration of half-maximal effect; % is set by controls: 0 for no effect and ±100 for the full control effect; nearly all actives have a fitted effect of over 60% in size
#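 AlphaScreen displacement: compounds (up to 110uM) incubated 30 min at room temperature with a preformed 50 nM BAZ2B/50 nM biotinylated H3K14Ac peptide complex in PBS pH 7.4 with Tween-20. Donor and acceptor beads at 10 ug/mL final added, 20 min light-protected before reading.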
# * hit, by the source's call; ? = inconclusive; nt = not tested or not shown; [ ] = another dose, or the depositor's remark. In the library only some 5.3% were active in any assay of this set; here they are far more common. Unless noted, calls come from the whole dose curve; as a rule, active = well fitted inhibition curve with a large enough effect; inconclusive = small, poorly fitted or top-dose-only effect; inactive = no such curve, though single readings can be large or run the other way.
SMILES,Six1-Eya2 blk,JMJD2A Tudor,HP1b chromo inh,CtBP-E1A inh,TDP1 inh,BAZ2B block
O=C(N/N=C\c1cccnc1)c1cc(-c2ccc(Cl)s2)[nH]n1,0,56µM*,-8%,-17,-13%,50µM*
O=C(c1c[nH]c(C(=O)C(Cl)(Cl)Cl)c1)c1c(F)cccc1F,14,22µM*,3%,3,nt,-23%
Cc1ccc(C)c(CN2C(=O)c3ccccc3Sc3ccc(C(=O)NC4CCCC4)cc32)c1,nt,-11%,77%,nt,5%,1%
CC(C)CCOP(=O)(c1ccc(N(C)C)cc1)C(O)c1ccc(N(C)C)cc1 (stereo unspecified),-10,7.1µM*,-5%,-19,nt,?
CCNC(=S)N/N=C/c1cc(C)n(-c2ccc(Cl)cc2)c1C,-19,50µM*,?,-17,7%,28µM*
CC(=O)Nc1cccc(C)c1,-1,-11%,39%,5,0%,-5%
NC(=O)c1c(NC(=O)CSc2nnc(-c3ccco3)n2-c2ccccc2)sc2c1CCC2,-16,?,?,-13,-13%,50µM*
C=CCn1c(CNC(=O)c2ccco2)nnc1SCC(=O)N1c2ccccc2Sc2ccccc21,-9,-23%,-5%,-14,7%,79µM*
Clc1cccc(Cc2nn[nH]n2)c1,0,-2%,49%,4,nt,-10%
COc1ccccc1NC(=O)N1CCN(C)CC1,1,40µM*,-29%,12,?,50µM*
OC(CNCc1ccccc1)COc1ccccc1 (stereo unspecified),7,-16%,34%,4,0%,3%
COc1ccccc1N1CCN(C(=O)CSc2nc3ccccc3nc2Cc2ccccc2)CC1,nt,-35%,9%[57 µM],nt,0%,-21%
CSc1ccc(/C=N/NC(=O)c2ccc(C)c(C)c2)cc1,-2,?,18%,-4,-5%,50µM*
Cc1nn2c(=O)cc(COC(=O)c3cccc(NC(=O)COc4ccccc4C)c3)nc2s1,nt,-9%,19%,nt,1%,-8%
COCc1c(C(=O)N2CCN(S(=O)(=O)c3ccccc3Cl)CC2)oc2ccccc12,4,-12%,44%,nt,1%,-1%
C#CCOCCOCCOCCNc1nc(N2CCN(C(=O)[C@H](Cc3cc4ccccc4[nH]3)n3cc([C@@H](N)CC(C)C)nn3)CC2)nc(N2CCN(C(=O)[C@H](Cc3cc4ccccc4[nH]3)n3cc([C@@H](N)CC(C)C)nn3)CC2)n1,-19,45µM*,?,-26,10%,45µM*
Cc1ccc(-c2nc(CNC(=O)Nc3ccccc3)c(C)o2)cc1,nt,-16%,16%,nt,-1%,-14%
CC1Cc2ccccc2N1CC(=O)Nc1cccc(S(N)(=O)=O)c1 (stereo unspecified),7,-22%,-1%,-2,2%,-12%
N=C1S/C(=C\c2ccco2)C(=O)N1c1ccc2c(c1)OCO2,6,?,-39%,-15,0%,56µM*
CN(C)c1ccc(NC(=O)c2ccc(COc3cccc(Cl)c3)o2)cc1,-72*,13µM*,?,?,10%,10µM*
Cc1ccc2c(c1)c(C)cc(=O)n2CCC(=O)O,-13,89µM*,-16%,-3,10%,50µM*
C/C(CC(=O)Nc1cc(C)ccn1)=N\NC(=O)C(=O)NC(C)C,6,?,19%,-13,6%,?
Cc1ccc(S(=O)(=O)CCN2CCC(n3cccc3)CC2)cc1,-3,-27%,-12%,-6,3%,40µM*
Cc1nnc(N2C(=O)C(O)=C(C(=O)c3ccco3)C2c2ccc(F)cc2)s1 (stereo unspecified),-3,56µM*,34%,5,-5%,4%
COc1ccc(-c2csc(Nc3ccc(S(N)(=O)=O)cc3)n2)cc1OC,?,?,-15%,-12,5%,?
SMILES,Six1-Eya2 blk,JMJD2A Tudor,HP1b chromo inh,CtBP-E1A inh,TDP1 inh,BAZ2B block
Cc1ccccc1C(=O)Nc1cc2c(cc1N1CCOCC1)n(C)c(=O)n2C,nt,-16%,7%,nt,4%[12.3 µM],50µM*
CCCCC(=O)NC(c1ccccc1Cl)c1c(O)ccc2ccccc12 (stereo unspecified),4,1%,-4%,3,3%,11%
S=c1[nH]nc(-c2cc(-c3ccccc3)n[nH]2)n1/N=C/C(Br)=C/c1ccccc1,-26,56µM*,18%,-10,6%,10µM*
COc1ccc(C2C3=C(CCCC3=O)NC3=C2C(=O)c2ccccc23)cc1 (stereo unspecified),-26,50µM*,?,-30,11%,35µM*
Cc1ccccc1OCCN1CCCC1,2,20µM*,?,3,79µM*,50µM*
O=c1c(OC2OC(CO)C(O)C(O)C2OC2OC(CO)C(O)C(O)C2OC2OC(CO)C(O)C(O)C2O)c(-c2ccc(O)c(O)c2)oc2cc(O)cc(O)c12 (stereo unspecified),-5,32µM*,-9%,-1,nt,?
CC1=C(Nc2ccc(C(=O)O)cc2)C(=O)c2ccccc2C1=O,-15,?,-15%,-18,nt,45µM*
Cc1ccnc(N=O)c1,1,20µM*,?,-2,nt,nt
Nc1ccc(C(=O)OCC(=O)N2c3ccccc3Sc3ccccc32)cc1[N+](=O)[O-],-25,?,-12%,-28,3%,-38%
O=C1c2ccccc2C(=O)N1Cc1nc2ccccc2c(=O)n1Cc1ccco1,3,-12%,9%,7,4%,-3%
Cc1cccc(OCCSc2nnc(-c3cccs3)o2)c1,nt,165%,171%,nt,-9%,438%
O=C(c1ccccc1)N1CCn2c1nc1ccccc12,-3,56µM*,5%,1,10%,5%
CC(C)CCNC(=O)c1onc(CSc2ccccn2)c1C(=O)NCCC(C)C,13,35µM*,44%,2,nt,nt
CC(C)CNC(=S)N1CCC(c2nc(-c3ccc(F)cc3)no2)CC1,-1,2%,41%,0,5%,-12%
COc1ccc(C(=O)NNC(=O)CSc2nc(C(C)C)nc3ccccc23)cc1,-1,-9%,36%,-11,2%,1%
CCOC(=O)CSc1nc2c(sc3cccc(F)c32)c(=O)n1Cc1ccc(OC)cc1,nt,-19%,25%,nt,1%,2%
CC1=CC(c2ccccc2)n2nc(NC(=O)CCCC(=O)O)nc2N1 (stereo unspecified),5,?,7%,0,nt,50µM*
COc1ccc(CCNC(=O)CCn2c(=O)c3ccccc3n(Cc3c(C)cc(C)cc3C)c2=O)cc1OC,nt,-6%,16%,nt,-2%,0%
CCOc1ccccc1NC(=O)CN1C(=O)COc2ccc(S(=O)(=O)NC3CCCC3)cc21,nt,-18%,28%,nt,4%,-4%
O=C(O)c1ccc2c(c1)C(=O)N(Cc1ccco1)C2=O,24,?,-19%,0,nt,-23%
Cc1cc(C)c2c(=O)nc(SCc3ccccc3C)n(C3CC3)c2n1,nt,-9%,29%[57 µM],nt,3%,-2%
